Assay [1] can be described thus: Cell Viability - NIH 3T3 (AID 541).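 Also: cells exposed to compound for 40 hours; plate controls were DMSO alone for no effect and tamoxifen positive control for full effect; nearly all actives have a fitted effect of over 25% in size.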 Particulars: NIH 3T3 cell viability, qHTS; activity change, negative = cytotoxicity: at 92.2 µM (top of the series). An outline of the steps:
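qHTS format; 40 hr compound exposure, 37 °C; CellTiter-Glo luminescence (cellular ATP) read-out after 20 min at RT. Decrease in ATP = cytotoxicity; AC50 from standard Hill fit.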
(In general: Quantitative high-throughput screening tests each substance at several concentrations.)

The nature of assay [2]: Cellular Toxicity (caspase-3) BJ (AID 658).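 Also: cells exposed to compound for 16 hours; 0% = DMSO basal and 100% = 10 µM staurosporine.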 The conditions noted are these: Potency: caspase-3 activation. An outline of the steps: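 qHTS, BJ fibroblasts, 1000 cells/well; 5 hr preincubation, 16 hr compound, 37 °C; Caspase-Glo 3/7 reagent, 1 hr RT; luminescence. DMSO = 0%, 10 uM staurosporine = 100%. Hill-equation AC50.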
Assay [3] can be described thus: Cellular Toxicity (caspase-3) Mesangial (AID 660).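 Also: combined caspase 3 and 7 activity read by Caspase-Glo luminescence; cells exposed to compound for 16 h before the caspase read.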 In a few lines: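 Luminescent Caspase-Glo 3/7 readout (aminoluciferin substrate cleavage, 20 min RT) after 16 h compound exposure at 37 °C of normal human mesangial cells. Signal increase normalized between DMSO basal and 100 uM tamoxifen; Hill-equation AC50.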
A short description of assay [4]: Cellular Toxicity (caspase-3) H-4-II-E (AID 663).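 Also: cells exposed to compound for 16 hr before readout; 0% = DMSO basal and 100% = 100 µM tamoxifen.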 The conditions noted are these: Potency: caspase-3 activation. An outline of the steps:
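H-4-II-E rat hepatoma, 1500 cells/well, 5 hr settle at 37 °C; compound 16 hr, 37 °C, complete medium; Caspase-Glo 3/7, 20 min RT; luminescence. DMSO = 0%, 100 uM tamoxifen = 100%; Hill-equation AC50.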

The target of assay [5] is Peroxisome proliferator-activated receptor delta (Homo sapiens) (UniProt Q03181). Put plainly: qHTS assay for small molecule antagonists of peroxisome proliferator-activated receptor delta signaling (AID 588535; active = well fitted inhibition curve with a large enough effect in the signal ratio, with a control signal flat, not every such curve was filed as active; the % refers to the signal ratio). In a few lines: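 Beta-lactamase reporter read-out (405 nm excitation, 460/530 nm emission) after CCF4 loading for 2 hrs at RT. HEK293T PPAR-delta-UAS-bla cells, 2% charcoal/dextran FBS, compounds for 18 hrs at 37 C. Hill fit gave IC50 and efficacy.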
Sequence of Peroxisome proliferator-activated receptor delta (Homo sapiens) (Q03181 whole entry, looked up): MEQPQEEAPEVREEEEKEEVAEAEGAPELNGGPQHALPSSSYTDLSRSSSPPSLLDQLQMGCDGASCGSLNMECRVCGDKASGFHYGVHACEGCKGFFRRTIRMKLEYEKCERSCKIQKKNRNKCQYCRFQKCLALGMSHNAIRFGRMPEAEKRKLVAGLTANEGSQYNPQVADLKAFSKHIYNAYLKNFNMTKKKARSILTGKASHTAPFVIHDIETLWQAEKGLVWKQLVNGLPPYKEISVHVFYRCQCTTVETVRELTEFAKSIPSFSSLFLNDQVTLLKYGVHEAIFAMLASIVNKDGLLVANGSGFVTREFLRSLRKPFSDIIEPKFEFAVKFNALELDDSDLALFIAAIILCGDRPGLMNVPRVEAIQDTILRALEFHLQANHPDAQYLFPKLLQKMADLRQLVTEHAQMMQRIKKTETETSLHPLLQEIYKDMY

Assay [6] can be described thus: qHTS assay for small molecule activators of the p53 signaling pathway (AID 651743; active = well fitted activation curve with a large enough effect in the signal ratio, not every such curve was filed as active; the % refers to the signal ratio; also: % of control where 0% means no effect). The conditions noted are these: HCT-116 p53RE-bla, beta-lactamase FRET ratio, 16 h; activation: hits give high values. An outline of the steps:
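Reporter: beta-lactamase driven by p53 response elements, stably integrated in HCT-116 cells. Cells seeded at 4,000/well, 5 h preincubation, compound (DMSO) 16 h at 37 C; B/G FRET substrate 2 h RT; fluorescence intensity read.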

For assay [7], the target named is Tumor necrosis factor (Homo sapiens) (UniProt P01375). Put plainly: qHTS assay to identify small molecules that stimulate Tumor Necrosis Factor-alpha (TNF-alpha) secretion (AID 651757; active = well fitted curve in the direction sought with a large enough effect in the signal ratio; the % refers to the signal ratio; also: 0% is about no effect). An outline of the steps: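 THP-1 cells, 3000/well; compound 17 hrs, 37 C; add cryptate/XL665 anti-TNF-alpha antibody pair; 3 hr RT; TR-FRET (HTRF) read of secreted TNF-alpha. Quantitative HTS format.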
Sequence of Tumor necrosis factor (Homo sapiens) (P01375 whole entry, looked up): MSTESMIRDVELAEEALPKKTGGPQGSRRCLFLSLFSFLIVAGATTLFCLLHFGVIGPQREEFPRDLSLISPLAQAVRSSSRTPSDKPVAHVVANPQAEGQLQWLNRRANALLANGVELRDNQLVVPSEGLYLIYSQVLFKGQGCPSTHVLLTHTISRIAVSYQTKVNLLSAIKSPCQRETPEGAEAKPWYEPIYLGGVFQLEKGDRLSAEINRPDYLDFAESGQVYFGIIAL

In assay [8] the target is Nuclear receptor ROR-gamma (Homo sapiens) (UniProt P51449). In words: qHTS assay for small molecule antagonists of the retinoid-related orphan receptor gamma (ROR-gamma) signaling pathway (AID 651802). Also: nearly all actives have a fitted effect of over 60% in size. Also: potency is read from the fitted curve at half-maximal effect. In a few lines:
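Luciferase read-out: ONE-Glo luminescence after 30 min at room temperature, following 16hr doxycycline induction at 37C, 5% CO2 of CHO cells with TET-inducible ROR and RORE-LUC reporter; decreased luminescence = reduced reporter activity.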

The nature of assay [9]: Cell Viability - Jurkat (AID 426;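 active = dose-dependent loss of cell ATP signal giving a full or clear fitted curve, ranked by lower potency value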;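 also: potency is read from the fitted curve at half-maximal effect; cells exposed to compound for 40 hours at 37 °C before ATP read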). Particulars: qHTS. In a few lines:
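Luminescent ATP read-out (CellTiter-Glo, 20 min at room temperature) after 40 hr compound exposure at 37 °C of Jurkat E6-1 cells, 5000/well. Decreased ATP taken as cytotoxicity; AC50 from standard Hill equation.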

A short description of assay [10]: Cellular Toxicity (caspase-3) SHSY5Y (AID 657).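 Also: cells exposed to compound for 16 hours at 37 °C.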 In a few lines:
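qHTS, SH-SY5Y, 1500 cells/well, 5 h pre-incubation 37 °C; compound 16 h 37 °C; Caspase-Glo 3/7 1 h RT; luminescence. Norm.: DMSO = 0, 10 uM staurosporine = 100%. Hill fit → AC50.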

The target in assay [11] is Cytochrome P450 3A4 (Homo sapiens) (UniProt P08684). Put plainly: qHTS Assay for Inhibitors and Substrates of Cytochrome P450 3A4 (AID 884). Also: % is scaled to controls: 0 for no effect and ±100 for the full control effect; nearly all actives have a fitted effect of over 50% in size. An outline of the steps:
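Luminescent readout of luciferin produced by CYP3A4 (20 nM) dealkylation of Luciferin-PPXE, 25 uM (its KM). NADPH-driven reaction ran 60 min at RT after 10 min compound preincubation; data scaled to 57 uM ketoconazole as 100% inhibition.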

Assay [12] has as its target Estrogen receptor (Homo sapiens) (UniProt P03372). Put plainly: qHTS assay for small molecule antagonists of estrogen receptor alpha signaling (AID 588513; active = well fitted curve in the direction sought with a large enough effect in the signal ratio, with a control signal flat, not every such curve was filed as active; the % refers to the signal ratio; also: % is scaled to controls: 0 for no effect and ±100 for the full control effect). An outline of the steps: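 Fluorescence from CCF4 substrate after 2 h at room temperature gave reporter activity; cells had been exposed to compound and 0.5nM 17-beta-estradiol for 18 h at 37 C. Hill-equation fitting yielded IC50 and maximal response.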

Assay [13] shares this target. Put plainly: qHTS assay for small molecule agonists of estrogen receptor alpha signaling (AID 588514; calls by dose curve;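 also: 0% = vehicle only and 100% = reference agonist; nearly all actives have a fitted effect of over 70% in size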). An outline of the steps: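 Read-out: CCF4 fluorescence from a beta-lactamase reporter in ER-alpha-UAS-bla HEK 293 cells after 18 hrs of compound exposure at 37 C. Normalized to 20 nM 17-beta-estradiol (100%) and DMSO (0%).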
Assay [14] deals with Peroxisome proliferator-activated receptor gamma (Homo sapiens) (UniProt P37231). Put plainly: qHTS assay for small molecule agonists of peroxisome proliferator-activated receptor gamma signaling (AID 588536; active = well fitted curve in the direction sought with a large enough effect in the signal ratio, with a control signal flat, not every such curve was filed as active; the % refers to the signal ratio;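 also: 0% = DMSO basal wells and 100% = rosiglitazone at 2 µM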). An outline of the steps:
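Using GeneBLAzer HEK293 cells, response was quantified by CCF4 fluorescence and normalized between basal DMSO (0%) and rosiglitazone 2 uM (100%); curves yielded half-maximal stimulation concentration and efficacy.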

A short description of assay [15]: qHTS assay for small molecule agonists of the antioxidant response element (ARE) signaling pathway (AID 651741; active = well fitted activation curve with a large enough effect in the signal ratio; the % refers to the signal ratio; also: potency is read from the fitted curve at half-maximal effect; as to activation: % of control where 0% means no effect). An outline of the steps:
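HepG2 ARE-bla reporter cells, 2,000/well; 5 h settle at 37 C/5% CO2; compound pin transfer (23 nL, DMSO); 16 h at 37 C; LiveBLAzer B/G FRET substrate, 2 h RT; fluorescence intensity read.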

Assay [16] in a line: qHTS assay for small molecule activators of the nuclear factor-kappa B (NF-kB) signaling pathway (AID 651749; active = well fitted activation curve with a large enough effect in the signal ratio; the % refers to the signal ratio; also: % of control where 0% means no effect). The conditions noted are these: NF-kB-bla ME-180 cells, beta-lactamase FRET ratio, 16 h; hits give high values. In a few lines: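 NF-kB-bla ME-180 cells, 2,000/well; 23 nL compound or DMSO pinned; 16 hr, 37C/5% CO2; beta-lactamase FRET read-out.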
A short description of assay [17]: qHTS assay for small molecule antagonists of the retinoid-related orphan receptor gamma (ROR-gamma) signaling pathway - cell viability counter screen (AID 720652; active = well fitted curve in the direction sought with a large enough effect in the repeat runs; an effect the other way counts as inactive or inconclusive;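 also: CHO reporter cells with doxycycline-induced ROR-gamma expression; compound exposure lasted 16 hr before ATP read; % is scaled to controls: 0 for no effect and ±100 for the full control effect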). In a few lines:
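CHO RORE-LUC/TET-ROR line, 1,000 cells/well, 37 C 5% CO2 5 hr; cpd or DMSO + doxycycline induction, 16 hr. CellTiter-Glo, 30 min RT, luminescence = ATP content.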

The nature of assay [18]: qHTS assay for small molecule activators of the human pregnane X receptor (PXR) signaling pathway (AID 720659; call rule not given here; also: 0% is about no effect).
The target of assay [19] is Vitamin D3 receptor (Homo sapiens) (UniProt P11473). Put plainly: qHTS assay for small molecule antagonists of vitamin D receptor signaling (AID 588541; calls by dose curve;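 also: receptor activated by calcitriol during compound treatment; % is scaled to controls: 0 for no effect and ±100 for the full control effect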). An outline of the steps:
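VDR-UAS-bla HEK293T cells in 2% charcoal-stripped FBS were stimulated with 1-alpha,25-dihydroxyvitamin D3 (3 nM final) plus compound for 16 h at 37 C. The beta-lactamase CCF4 readout was normalized to 50 nM agonist and DMSO, and Hill fits gave IC50.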

For assay [20] the target is unchanged. Put plainly: qHTS assay for small molecule agonists of vitamin D receptor signaling (AID 588543; calls by dose curve;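 also: 0% = DMSO basal and 100% = reference agonist control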). An outline of the steps: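 Reporter cells (HEK293T, VDR-UAS-bla) were seeded in medium with 2% charcoal-stripped serum and incubated 5 h, then compounds in concentration series were added for 16 h at 37 °C. Stimulation was scaled between DMSO basal and 50 nM 1α,25-dihydroxyvitamin D3.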

Values joined by “and” are separate entries in the source; they are usually repeats but may differ in a detail not shown here. Equal values may be shown once. Unmarked numbers belong to inactive results. Results filed as inconclusive are left out. Active and inactive are the calls of the source. Unless noted, calls follow the shape of the dose curve; as a rule, active = well fitted curve in the direction sought with a large enough effect; inconclusive = small, poorly fitted or top-dose-only effect, or another doubt; inactive = no such curve, though single readings can be large; an effect the other way counts as inactive or inconclusive.

Sequence of Peroxisome proliferator-activated receptor gamma (Homo sapiens) (P37231 whole entry, looked up): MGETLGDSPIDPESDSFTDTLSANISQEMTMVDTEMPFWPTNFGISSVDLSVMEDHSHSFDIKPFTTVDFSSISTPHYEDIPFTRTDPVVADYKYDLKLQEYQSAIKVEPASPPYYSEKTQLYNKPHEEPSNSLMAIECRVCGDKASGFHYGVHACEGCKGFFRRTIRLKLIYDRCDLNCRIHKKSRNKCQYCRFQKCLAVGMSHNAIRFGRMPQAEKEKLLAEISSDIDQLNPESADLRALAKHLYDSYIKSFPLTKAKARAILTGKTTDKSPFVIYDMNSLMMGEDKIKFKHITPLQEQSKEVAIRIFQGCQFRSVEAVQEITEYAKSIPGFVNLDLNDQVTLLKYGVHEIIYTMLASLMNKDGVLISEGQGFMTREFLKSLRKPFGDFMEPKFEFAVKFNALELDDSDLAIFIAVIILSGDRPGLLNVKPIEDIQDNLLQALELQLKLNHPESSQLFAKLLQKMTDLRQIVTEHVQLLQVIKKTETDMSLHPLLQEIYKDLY
Sequence of Vitamin D3 receptor (Homo sapiens) (P11473 whole entry, looked up): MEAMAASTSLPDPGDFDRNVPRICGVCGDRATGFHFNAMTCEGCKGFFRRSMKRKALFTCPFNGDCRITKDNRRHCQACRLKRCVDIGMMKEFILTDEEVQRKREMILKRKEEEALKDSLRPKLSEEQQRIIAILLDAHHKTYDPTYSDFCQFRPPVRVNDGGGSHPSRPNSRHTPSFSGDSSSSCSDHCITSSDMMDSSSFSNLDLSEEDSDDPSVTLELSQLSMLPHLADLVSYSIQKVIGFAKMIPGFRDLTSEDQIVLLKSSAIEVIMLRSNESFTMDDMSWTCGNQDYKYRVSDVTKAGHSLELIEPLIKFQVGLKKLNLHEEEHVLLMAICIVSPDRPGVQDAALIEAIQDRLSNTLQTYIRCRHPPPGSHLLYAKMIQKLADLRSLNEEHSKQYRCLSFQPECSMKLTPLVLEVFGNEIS
Sequence of Nuclear receptor ROR-gamma (Homo sapiens) (P51449 whole entry, looked up): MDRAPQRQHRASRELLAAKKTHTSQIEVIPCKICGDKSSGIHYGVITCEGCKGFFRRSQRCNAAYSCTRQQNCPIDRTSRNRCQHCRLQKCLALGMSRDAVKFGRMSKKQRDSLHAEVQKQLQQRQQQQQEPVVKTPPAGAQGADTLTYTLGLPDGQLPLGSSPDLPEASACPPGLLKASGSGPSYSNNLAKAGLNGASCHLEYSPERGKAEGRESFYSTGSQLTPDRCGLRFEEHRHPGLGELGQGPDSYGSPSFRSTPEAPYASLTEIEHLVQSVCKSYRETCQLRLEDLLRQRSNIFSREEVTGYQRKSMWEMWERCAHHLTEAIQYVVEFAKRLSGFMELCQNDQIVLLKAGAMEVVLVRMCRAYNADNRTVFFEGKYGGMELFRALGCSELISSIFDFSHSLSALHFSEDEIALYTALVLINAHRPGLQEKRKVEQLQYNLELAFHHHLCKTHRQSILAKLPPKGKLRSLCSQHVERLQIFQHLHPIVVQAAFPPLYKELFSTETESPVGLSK
Sequence of Estrogen receptor (Homo sapiens) (P03372 whole entry, looked up): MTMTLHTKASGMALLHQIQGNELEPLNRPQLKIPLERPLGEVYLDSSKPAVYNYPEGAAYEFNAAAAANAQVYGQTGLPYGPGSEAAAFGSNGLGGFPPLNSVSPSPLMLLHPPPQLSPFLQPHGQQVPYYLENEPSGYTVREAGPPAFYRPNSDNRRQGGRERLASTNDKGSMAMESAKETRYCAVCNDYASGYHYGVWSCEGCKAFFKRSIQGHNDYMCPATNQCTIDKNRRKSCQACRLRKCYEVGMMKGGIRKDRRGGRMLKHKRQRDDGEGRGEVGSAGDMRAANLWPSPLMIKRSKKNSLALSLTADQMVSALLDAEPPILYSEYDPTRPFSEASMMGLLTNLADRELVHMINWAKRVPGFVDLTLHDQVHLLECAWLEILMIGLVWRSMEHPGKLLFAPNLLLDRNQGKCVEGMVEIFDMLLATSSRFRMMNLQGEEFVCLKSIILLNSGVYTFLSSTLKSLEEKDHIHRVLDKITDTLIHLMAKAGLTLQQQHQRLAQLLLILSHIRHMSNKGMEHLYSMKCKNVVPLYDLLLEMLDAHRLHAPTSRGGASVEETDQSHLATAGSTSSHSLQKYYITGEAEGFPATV
Sequence of Cytochrome P450 3A4 (Homo sapiens) (P08684 whole entry, looked up): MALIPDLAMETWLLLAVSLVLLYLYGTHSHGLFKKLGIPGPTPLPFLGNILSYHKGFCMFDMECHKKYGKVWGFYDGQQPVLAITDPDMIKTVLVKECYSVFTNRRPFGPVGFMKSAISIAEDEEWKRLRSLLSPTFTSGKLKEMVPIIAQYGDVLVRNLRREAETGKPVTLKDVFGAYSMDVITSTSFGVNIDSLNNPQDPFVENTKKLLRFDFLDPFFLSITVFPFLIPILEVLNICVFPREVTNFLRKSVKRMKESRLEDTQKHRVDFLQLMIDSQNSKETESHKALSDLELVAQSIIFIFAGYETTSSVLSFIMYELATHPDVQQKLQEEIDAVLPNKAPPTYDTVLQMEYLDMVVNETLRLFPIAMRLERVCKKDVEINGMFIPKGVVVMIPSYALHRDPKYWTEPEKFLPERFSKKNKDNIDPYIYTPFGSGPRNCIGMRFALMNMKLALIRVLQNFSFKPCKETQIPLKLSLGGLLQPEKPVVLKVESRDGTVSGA

Turning to `c1ccc(Nc2cccc3ccccc23)cc1`, the activity change, negative = cytotoxicity in assay [1] was -22.5%. In addition, the Potency result in [2], in [4], in [7] and in assay [8] was “inactive” each time. Besides, the call in assay [3] and in assay [5] was inactive. Also, the activation in assay [6] was -1.55% and -1.95%.

With `O=C(Cl)c1ccc([N+](=O)[O-])cc1`, the Potency in [9] was over 92 µM. Also, the activity change, negative = cytotoxicity in assay [1] is -20%. The Potency result in [10], in [2], in assay [4], in assay [11], in assay [13] and in assay [15] was “inactive” in each case. In addition, the Potency entry in [7], in [8] and in [17] was “inactive” in each case. Moreover, the compound was called inactive in assay [12], in [5], in assay [14] and in assay [18]. The activation in [16] was -1.16%.

`Clc1nc2ccccc2nc1Cl`: in assay [1], the activity change, negative = cytotoxicity was -143% (active). For the same compound, the Potency entry in assay [10], in assay [2], in [4], in [11], in [13] and in assay [19] was “inactive” each time. In addition, the Potency entry in assay [20], in assay [7] and in assay [8] was “inactive” in each case. Further, the result in [3] and in assay [12] was inactive. In assay [16], the activation was -0.675%.

Turning to `Nc1ccccc1O`, the activity change, negative = cytotoxicity in assay [1] was -130% (active). In addition, the Potency entry in assay [2], in assay [4], in assay [11], in assay [13], in assay [19] and in assay [20] was “inactive” each time. Besides, the Potency entry in [17] is “inactive”. For the same compound, the outcome in [12], in assay [5] and in [14] was inactive. For the same compound, the Potency in [15] was 13.3 µM (active). The activation in [6] was 17.3%.

For the compound `NC(=O)Nc1nc2ccccc2[nH]1`, the Potency result in [10], in assay [2], in assay [4], in assay [11], in assay [13] and in assay [19] was “inactive” each time. For the same compound, the Potency entry in [20], in assay [15], in assay [7], in assay [8] and in [17] was “inactive” each time. Moreover, the call in [12], in assay [5] and in assay [14] was inactive. Also, the activation is -0.426% in assay [6] and -0.124% in [16].

On to `C=CC(C)(O)CCCC(C)CCCC(C)CCCC(C)C` (stereo not drawn), for which, in assay [1], the activity change, negative = cytotoxicity is -10.5%. In addition, the Potency entry in [10], in assay [2], in assay [4], in assay [13], in assay [19] and in assay [20] was “inactive” in each case. The Potency result in [15] and in [7] was “inactive” in each case. The call in [12], in assay [5], in assay [14] and in [18] was inactive. In addition, the activation in [6] is -2.56%; in assay [16], -0.414%.

As to `C/C=C1/C(=O)C[C@H]2[C@@H]3CCC4=CC(=O)CC[C@]4(C)[C@H]3CC[C@]12C`, the Potency in [9] was 56.2 µM (active); in [15], 3.76 µM (active); in assay [8], 47.3 µM (active). In addition, the activity change, negative = cytotoxicity in [1] is -151% (active). Further, the Potency entry in assay [10], in assay [2], in assay [4], in [11] and in [7] was “inactive” throughout.

Regarding `C=Cc1cccc(C)c1`, the Potency in assay [9] was over 92 µM. Besides, the activity change, negative = cytotoxicity in [1] is 4.07%. Moreover, the Potency result in assay [10], in [4], in assay [11], in assay [13], in [19] and in assay [20] was “inactive” each time. For the same compound, the Potency result in assay [15], in [7], in assay [8] and in [17] was “inactive” throughout. For the same compound, the call in [3], in assay [12], in assay [5], in [14] and in assay [18] was inactive. Further, in assay [6], the activation is -1.54%.

The record behind these values is PubChem BioAssay (NCATS).
